In PubChem BioAssay AID1942 (Johns Hopkins Ion Channel Center, 2009):
Hit rate of the full screen: of about 2,400 compounds, about 580 (24%) were called active.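 How the source made its calls: active means activity change at or above the mean plus 3 SD of buffer wells without dofetilide, per plate; inactive means the rest.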 A selection follows.

molecular target: Potassium voltage-gated channel subfamily KQT member 2 (Rattus norvegicus) (UniProt O88943); assay: rat KCNQ2 channel activation by compounds alone, confirmation, counter-screen for hERG block protector project, cell-based, CHO, FluxOR thallium flux (AID 1942); settings: CHO-KCNQ2 cells, FluxOR thallium flux fluorescence; at 10 µM; active compounds read high;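 further: normalized value minus buffer-control mean plus three SD of buffer wells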
Sequence (O88943 whole entry, looked up): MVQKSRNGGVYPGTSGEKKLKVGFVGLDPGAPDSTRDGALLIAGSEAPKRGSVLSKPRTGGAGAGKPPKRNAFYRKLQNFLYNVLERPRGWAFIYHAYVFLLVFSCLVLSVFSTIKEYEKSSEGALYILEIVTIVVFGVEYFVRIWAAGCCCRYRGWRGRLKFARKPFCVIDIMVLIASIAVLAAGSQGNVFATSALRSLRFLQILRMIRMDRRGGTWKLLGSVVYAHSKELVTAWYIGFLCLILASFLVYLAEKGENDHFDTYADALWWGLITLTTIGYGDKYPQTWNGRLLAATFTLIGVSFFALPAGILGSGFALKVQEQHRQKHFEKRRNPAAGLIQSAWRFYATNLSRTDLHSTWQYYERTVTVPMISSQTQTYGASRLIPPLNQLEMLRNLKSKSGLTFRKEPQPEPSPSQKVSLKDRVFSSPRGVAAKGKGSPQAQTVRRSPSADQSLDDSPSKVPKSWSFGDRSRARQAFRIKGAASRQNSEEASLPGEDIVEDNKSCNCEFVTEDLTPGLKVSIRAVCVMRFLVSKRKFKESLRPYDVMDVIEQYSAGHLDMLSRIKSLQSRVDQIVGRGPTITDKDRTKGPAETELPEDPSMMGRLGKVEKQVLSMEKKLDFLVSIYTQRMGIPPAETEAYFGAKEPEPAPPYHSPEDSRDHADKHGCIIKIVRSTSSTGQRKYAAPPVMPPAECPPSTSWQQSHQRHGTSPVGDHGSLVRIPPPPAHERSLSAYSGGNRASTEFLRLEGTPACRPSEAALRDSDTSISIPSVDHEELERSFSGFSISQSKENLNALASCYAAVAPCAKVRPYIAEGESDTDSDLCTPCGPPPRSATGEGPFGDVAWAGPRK

Row | SMILES | activity change, less the hit threshold
1 | Cc1cc(C)nc(NS(=O)(=O)c2ccc(NC(=O)Cc3ccccc3)cc2)n1 | -11.1% (inactive)
2 | C=CCSC1=C(C#N)C(c2ccccc2)CC(=O)N1 (configuration not stated) | -23.3% (inactive)
3 | Cc1oc2ccc(OCc3ccc(Cl)cc3)cc2c1C(=O)O | -3.6% (inactive)
4 | CCn1ccnc1CN1CCCC(CO)(Cc2cccc(OC)c2)C1 (configuration not stated) | -24.6% (inactive)
5 | O=C(CC1NCCNC1=O)Nc1ccc([N+](=O)[O-])cc1 (configuration not stated) | -27.7% (inactive)
6 | Cc1ccc(N2CCN(C(=O)N3CCCC3)CC2)cc1C | 3.3% (active)
7 | Cc1ccc(Cn2c(=S)[nH]c3ccccc3c2=O)cc1 | -6.4% (inactive)
8 | Cc1[nH]n(-c2ccc(Cl)cc2)c(=O)c1/C=N/c1nnc(-c2ccccc2)s1 | 170% (active)
9 | CC(C)(C)c1cc(-c2n[nH]c(=S)n2-c2ccccc2F)n[nH]1 | 11.5% (active)
10 | CCOC(=O)c1c(NC(=S)NC)sc2c1CC(C)(C)SC2 | 97.7% (active)
11 | C=CCn1c(O)c(N=NC(=S)Nc2ccccc2F)c2cc(S(=O)(=O)N3CCOCC3)ccc21 | -16.8% (inactive)
12 | Nc1ccc2nc(-c3cccs3)[nH]c2c1 | -8.8% (inactive)
13 | O=C(NC(=S)N1CCCc2ccccc21)c1ccc([N+](=O)[O-])cc1 | 15.1% (active)
14 | Cc1cccc(NC(=O)CN2C(=O)S/C(=C\c3cccn3-c3cccc(C(=O)O)c3)C2=O)c1 | -18.5% (inactive)
15 | COc1ccc(C(=O)NNC(=O)CSc2nnc(COc3ccccc3)n2C)cc1 | -15.5% (inactive)
16 | Cc1cc(C(=O)NNC2CC(=O)N(c3ccc4ccccc4c3)C2=O)c(C)o1 (configuration not stated) | -17.4% (inactive)
17 | CCCn1c(O)c(N=NC(=O)c2ccco2)c2ccccc21 | 86.7% (active)
18 | CCSC(=S)c1c(C)[nH]n(-c2ccccc2)c1=O | -4.2% (inactive)
19 | COc1ccccc1C(=O)NNC(=O)C(=O)Nc1cccc(Cl)c1C | 131% (active)
20 | CCOC(=O)c1sc2nc(N3CCOCC3)c3c(c2c1N)CCN(Cc1ccccc1)C3 | 0.1% (active)
21 | C=C(C)CSc1nnc2[nH]c(=O)cc(N)n12 | -18.3% (inactive)
22 | O=C(NCC1CCCO1)c1ccc2c(=O)n(Cc3ccco3)c(SCC(=O)N3CCCC3)nc2c1 (configuration not stated) | 3.2% (active)
23 | O=C(Nc1ccc(Cl)cc1Cl)c1n[nH]c(Cn2cncn2)n1 | -6% (inactive)
24 | Oc1c(Br)cc(Br)cc1C=Nc1cccc2ncccc12 | 30.9% (active)

Row | SMILES | activity change, less the hit threshold
25 | CCOc1cc(/C=C2/C(=O)ON=C2C)ccc1O | -11.8% (inactive)
26 | COC(=O)/C=C1\S/C(=N/N=C/c2ccco2)NC1=O | -11% (inactive)
27 | Nn1c(SCC(=O)Nc2ccc(F)cc2)nnc1C1CCCCC1 | -23.5% (inactive)
28 | Cc1cccc(-n2cc(-c3ccccc3)[nH]c2=S)c1 | -16.2% (inactive)
29 | CC(C)CCNC(=O)CCc1nnc(Cc2c[nH]c3ccccc23)o1 | -15.1% (inactive)
30 | Brc1ccc(Nc2nc(-c3cccnc3)cs2)cc1 | -11.1% (inactive)
31 | CC1CC(OCC(O)C[N+]2(C)CCOCC2)CC(C)(C)C1 (configuration not stated) | -21.6% (inactive)
32 | CC1Cc2ccccc2N1C(=S)NC(=O)C1(C)CC1(Cl)Cl (configuration not stated) | 38.1% (active)
33 | CC(=O)NC1C(Oc2ccccc2C)OC(CO)C(O)C1O (configuration not stated) | -8.8% (inactive)
34 | Nc1cccc2c1C(=O)N(CC(=O)NC13CC4CC(CC(C4)C1)C3)C2=O | -18.4% (inactive)
35 | C=CCNC(=S)NC(=O)c1ccc(C)c(Br)c1 | -17.6% (inactive)
36 | Nc1ncnc(Oc2cccc3cccnc23)c1[N+](=O)[O-] | -25.4% (inactive)
37 | COCCN1C(=O)C(=O)/C(=C(/O)c2ccc(S(=O)(=O)N3CCOCC3)cc2)C1c1ccc(OC)c(OC)c1 (configuration not stated) | -17.7% (inactive)
38 | Oc1c(Br)cc(Cl)cc1C=Nc1ccccc1Br | 28.2% (active)
39 | COc1ccc(C2CC(c3ccc(Cl)cc3Cl)Nc3nc(N)nn32)cc1OC (configuration not stated) | -21.7% (inactive)
40 | COc1ccc(NC(=O)C(=O)NNC(=O)C(C)Oc2ccc(Cl)cc2Cl)cc1 (configuration not stated) | 32.6% (active)
41 | Cc1ccc(Cl)cc1NC(=O)COC(=O)c1ccccc1O | -21.1% (inactive)
42 | O=C(Nc1ccc(Cl)c(-c2nc3ccccc3[nH]2)c1)c1cccnc1 | -40.7% (inactive)
43 | O=C(Nc1c[nH]c(=O)[nH]c1=O)c1ccc2c(c1)C(=O)N(c1cccc([N+](=O)[O-])c1)C2=O | -9.9% (inactive)
44 | C/C(=N\NC(=O)c1cc2ccccc2cc1O)c1ccccn1 | -9.4% (inactive)
45 | O=C(Nc1ccccc1)N1CCSc2cc(Cl)ccc21 | -9.1% (inactive)
46 | COC(=O)Sc1nnc(-c2ccc(Br)cc2)o1 | -1.8% (inactive)
47 | COCCNC(=O)C(=O)N/N=C/c1ccc(C(=O)OC)cc1 | -24.8% (inactive)
48 | CC1=NN(c2ccccc2)C(=O)/C1=C/c1ccc(-c2ccc(C)c(C(=O)O)c2)o1 | -18.9% (inactive)

Row | SMILES | activity change, less the hit threshold
49 | CC(Oc1ccc(Cl)cc1Cl)C(=O)Nc1cccnc1 (configuration not stated) | -25.1% (inactive)
50 | Cc1ccc(S(=O)(=O)c2nnn3c2nc(N2CCOCC2)c2ccccc23)c(C)c1 | -20.7% (inactive)
51 | O=c1c2cc(Cl)ccc2nc(-c2ccccc2)n1O | 27.1% (active)
52 | Cc1ccc(C)c(NC(=S)NNC(=O)c2csc3c2CCC(C)C3)c1 (configuration not stated) | 14.5% (active)
53 | COc1ccc(/C=C2/S/C(=N/N=C3\CC4CCC3(C)C4(C)C)NC2=O)cc1 (configuration not stated) | -9.1% (inactive)
54 | CCOc1ccc(NC(=O)CS(=O)CC(=O)NC2CCCc3ccccc32)cc1 (configuration not stated) | -13.6% (inactive)
55 | Nc1nonc1-n1nnc(C(=O)N/N=C/c2ccccn2)c1-c1ccccc1 | -18.1% (inactive)
56 | COC(=O)c1ccc(-n2c(C)nc(=O)c(-c3ccccc3)c2C)cc1 | -13.8% (inactive)
57 | COc1ccc(NC(=O)CN2C(=O)S/C(=C/c3cccn3-c3ccc(C(=O)O)cc3)C2=O)cc1 | -22.6% (inactive)
58 | O=C(NC(=S)Nc1ccccc1)c1csnn1 | 81.6% (active)
59 | CC/C(=N\NC(=S)Nc1cccc(C)c1)c1ccccc1 | -13% (inactive)
60 | CC(=O)c1c(N2CCN(Cc3ccccc3)CC2)[nH]c(-c2ccccc2)nc1=S | 22.7% (active)
61 | COc1cc(S(=O)(=O)Nc2c(C)cc(C)cc2C)ccc1Cl | -20.6% (inactive)
62 | O=C(NC(C(=O)c1ccccc1)n1cnccc1=O)c1ccccc1 (configuration not stated) | -8.7% (inactive)
63 | COc1ccccc1Nc1nnc(SCC(=O)Nc2nc(-c3ccc(F)cc3)cs2)s1 | -22.3% (inactive)
64 | Fc1ccc(NC(=S)Nc2nccs2)cc1 | 1.8% (active)
65 | O=C(Nc1cccn(Cc2c(Cl)cccc2Cl)c1=O)c1ccccc1Cl | -24.1% (inactive)
66 | Cc1sc2nc(C(C)C)nc(SCC(=O)NCc3ccco3)c2c1C | 10.5% (active)
67 | O=C(NC(=S)Nc1ccccc1N1CCCC1)c1ccc([N+](=O)[O-])cc1 | -8.4% (inactive)
68 | CC(NC(=O)COC(=O)C1CCC1)c1ccccc1 (configuration not stated) | -21.4% (inactive)
69 | Nc1cccc(Oc2cnccn2)c1 | -17.9% (inactive)
70 | Cc1cc(=O)oc2cc(OCC(=O)OCC(=O)NC(C)C)ccc12 | -16.8% (inactive)
71 | Cc1ccc(N/C=C/C(=O)c2cccs2)cc1 | -18% (inactive)
72 | CSC(=S)N/N=C(\C)c1ccccc1 | 42.3% (active)
